# Test system: HNSC
# Test: growth inhibition (% activity, log2 RLU normalised to DMSO / staurosporine); higher = more growth inhibition
# Conditions: 33 µM
# Procedure, shortened: (§1)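 The growth-inhibition value comes from CellTiter-Glo luminescence, log2-transformed, normalised per plate to % activity between solvent and positive control wells, and taken as the median over replicates. Treatment of pHGG cell lines and H9-derived neural stem cells with approved drugs was at a single final concentration of about 33 μM, in triplicate, for 7 days at 37 °C, 5% CO2.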
row,SMILES,growth inhibition [%]
1,C[N+](C)(C)CCCCCCCCCC[N+](C)(C)C,1.52
2,CC(=O)O[C@H]1C[C@@H]2CC[C@@H]3[C@H](CC[C@@]4(C)[C@H]3C[C@H]([N+]3(C)CCCCC3)[C@@H]4OC(C)=O)[C@@]2(C)C[C@@H]1[N+]1(C)CCCCC1,-0.41
3,CN(C)C(=O)Oc1ccc[n+](C)c1,-1.64
4,CN1c2ccccc2C(NCCCCCCC(=O)O)c2ccc(Cl)cc2S1(=O)=O (stereo unspecified),-2.51
5,O=c1[nH]c2ccccc2n1CCCN1CCC(n2c(=O)[nH]c3cc(Cl)ccc32)CC1,1.78
6,C[N+]1(C)CCCC(OC(=O)C(O)(c2ccccc2)c2ccccc2)C1 (stereo unspecified),20.4
7,CNC1CC(N)C(O)C(OC2OC(CO)C(O)C3OC4(OC(C(N)CO)C(O)C(O)C4O)OC23)C1O (stereo unspecified),1.11
8,CN1C(=O)CCS(=O)(=O)C1c1ccc(Cl)cc1 (stereo unspecified),2.59
9,CN(C)C(=O)Oc1cccc([N+](C)(C)C)c1,-0.376
10,CCC1=C[C@H]2CN3CCc4c([nH]c5ccccc45)[C@](C(=O)OC)(C2)[C@H]13,-4.27
11,NCC(O)c1ccc(O)cc1 (stereo unspecified),22.2
12,CCCN1C[C@H](CSC)C[C@@H]2c3cccc4[nH]cc(c34)C[C@H]21,-2.99
13,CN1C(=O)COc2c(C(=O)NC3CN4CCC3CC4)cc(Cl)cc21 (stereo unspecified),0.849
14,Cn1c(CCCC(=O)O)nc2cc(N(CCCl)CCCl)ccc21,48.6
15,CC(=O)OC12COC1CC(O)C1(C)C(=O)C(O)C3=C(C)C(O)CC(O)(C(OC(=O)c4ccccc4)C21)C3(C)C (stereo unspecified),11.9
16,CC(=O)OC1CN2CCC1CC2 (stereo unspecified),2.31
17,CC[C@@]1(O)C(=O)OCc2c1cc1n(c2=O)Cc2cc3ccccc3nc2-1,65.8
18,C/C=C(\C)C(=O)N[C@@H](c1ccccc1)[C@@H](O)C(=O)O[C@H]1C[C@@]2(O)[C@@H](OC(=O)c3ccccc3)[C@@H]3[C@]4(OC(C)=O)CO[C@@H]4C[C@H](O)[C@@]3(C)C(=O)[C@H](OC(C)=O)C(=C1C)C2(C)C,59.9
19,CCOC(=O)c1cncn1[C@H](C)c1ccccc1,3.19

row,SMILES,growth inhibition [%]
1,O=C(O[C@H]1C[C@H]2CC[C@@H](C1)[N+]21CCCC1)C(O)(c1ccccc1)c1ccccc1,20.6
2,NCCc1c[nH]c2ccc(O)cc12,-4.26
3,CCC1(c2ccc(N)cc2)CCC(=O)NC1=O (stereo unspecified),-1.67
4,N.N.[Cl][Pt][Cl],-5.11
5,C[N+]1(C)[C@@H]2C[C@@H](OC(=O)[C@H](CO)c3ccccc3)C[C@H]1[C@@H]1O[C@@H]12,-1.37
6,CN1C2CC(O)CC1C1OC12 (stereo unspecified),-2.89
7,C=CC[C@]1(O)CC[C@H]2[C@@H]3CCC4=CC(=O)CCC4=C3C=C[C@@]21C,2.23
8,CCC(COC(=O)c1cc(OC)c(OC)c(OC)c1)(c1ccccc1)N(C)C (stereo unspecified),52.1
9,CCCCCCCCCCCCCCCC[n+]1ccccc1,76.6
10,CC[C@@H](C(N)=O)N1CCCC1=O,-0.905
11,Cc1cc(O)ccc1Cl,-2.46
12,OC(c1ccccc1)(c1ccccc1)C1CCNCC1,-1.42
13,Cc1cccc(C)c1NC1=NCCCS1,-4.34
14,COc1ccc(C(=O)N2CCCC2=O)cc1,0.808
15,N[C@@H]1C[C@H]1c1ccccc1.N[C@H]1C[C@@H]1c1ccccc1,3.66
16,COC(=O)C1=CCCN(C)C1,1.06
17,C=CCN.ClCC1CO1 (stereo unspecified),0.544
18,O=P1(NCCCl)OCCCN1CCCl (stereo unspecified),-5.21
19,CN(C)C1C(=O)C(C(N)=O)=C(O)C2(O)C(=O)C3=C(O)c4c(O)cccc4C(C)(O)C3CC12 (stereo unspecified),-1.6

# Test system: SUDIPGIV (diffuse intrinsic pontine glioma line)
# Test: as above
# Conditions: 33 µM
# Procedure, shortened: as §1
row,SMILES,growth inhibition [%]
1,C[N+](C)(C)CCCCCCCCCC[N+](C)(C)C,0.278
2,CC(=O)O[C@H]1C[C@@H]2CC[C@@H]3[C@H](CC[C@@]4(C)[C@H]3C[C@H]([N+]3(C)CCCCC3)[C@@H]4OC(C)=O)[C@@]2(C)C[C@@H]1[N+]1(C)CCCCC1,-0.385
3,CN(C)C(=O)Oc1ccc[n+](C)c1,0.973
4,CN1c2ccccc2C(NCCCCCCC(=O)O)c2ccc(Cl)cc2S1(=O)=O (stereo unspecified),-2.29
5,O=c1[nH]c2ccccc2n1CCCN1CCC(n2c(=O)[nH]c3cc(Cl)ccc32)CC1,-1.4
6,C[N+]1(C)CCCC(OC(=O)C(O)(c2ccccc2)c2ccccc2)C1 (stereo unspecified),-0.578
7,CNC1CC(N)C(O)C(OC2OC(CO)C(O)C3OC4(OC(C(N)CO)C(O)C(O)C4O)OC23)C1O (stereo unspecified),3.64
8,CN1C(=O)CCS(=O)(=O)C1c1ccc(Cl)cc1 (stereo unspecified),0.226
9,CN(C)C(=O)Oc1cccc([N+](C)(C)C)c1,-1.46
10,CCC1=C[C@H]2CN3CCc4c([nH]c5ccccc45)[C@](C(=O)OC)(C2)[C@H]13,2.26
11,NCC(O)c1ccc(O)cc1 (stereo unspecified),1.19
12,CCCN1C[C@H](CSC)C[C@@H]2c3cccc4[nH]cc(c34)C[C@H]21,0.236
13,CN1C(=O)COc2c(C(=O)NC3CN4CCC3CC4)cc(Cl)cc21 (stereo unspecified),-0.021
14,Cn1c(CCCC(=O)O)nc2cc(N(CCCl)CCCl)ccc21,-0.00689
15,CC(=O)OC12COC1CC(O)C1(C)C(=O)C(O)C3=C(C)C(O)CC(O)(C(OC(=O)c4ccccc4)C21)C3(C)C (stereo unspecified),21.5
16,CC(=O)OC1CN2CCC1CC2 (stereo unspecified),-0.883
17,CC[C@@]1(O)C(=O)OCc2c1cc1n(c2=O)Cc2cc3ccccc3nc2-1,46.6
18,C/C=C(\C)C(=O)N[C@@H](c1ccccc1)[C@@H](O)C(=O)O[C@H]1C[C@@]2(O)[C@@H](OC(=O)c3ccccc3)[C@@H]3[C@]4(OC(C)=O)CO[C@@H]4C[C@H](O)[C@@]3(C)C(=O)[C@H](OC(C)=O)C(=C1C)C2(C)C,37
19,CCOC(=O)c1cncn1[C@H](C)c1ccccc1,-0.15

row,SMILES,growth inhibition [%]
1,O=C(O[C@H]1C[C@H]2CC[C@@H](C1)[N+]21CCCC1)C(O)(c1ccccc1)c1ccccc1,-1.98
2,NCCc1c[nH]c2ccc(O)cc12,0.704
3,CCC1(c2ccc(N)cc2)CCC(=O)NC1=O (stereo unspecified),-1.8
4,N.N.[Cl][Pt][Cl],-3
5,C[N+]1(C)[C@@H]2C[C@@H](OC(=O)[C@H](CO)c3ccccc3)C[C@H]1[C@@H]1O[C@@H]12,-0.286
6,CN1C2CC(O)CC1C1OC12 (stereo unspecified),-1.37
7,C=CC[C@]1(O)CC[C@H]2[C@@H]3CCC4=CC(=O)CCC4=C3C=C[C@@]21C,1.08
8,CCC(COC(=O)c1cc(OC)c(OC)c(OC)c1)(c1ccccc1)N(C)C (stereo unspecified),23.2
9,CCCCCCCCCCCCCCCC[n+]1ccccc1,55.8
10,CC[C@@H](C(N)=O)N1CCCC1=O,-1.25
11,Cc1cc(O)ccc1Cl,-0.746
12,OC(c1ccccc1)(c1ccccc1)C1CCNCC1,-1.01
13,Cc1cccc(C)c1NC1=NCCCS1,2.42
14,COc1ccc(C(=O)N2CCCC2=O)cc1,-2.06
15,N[C@@H]1C[C@H]1c1ccccc1.N[C@H]1C[C@@H]1c1ccccc1,1.14
16,COC(=O)C1=CCCN(C)C1,0.353
17,C=CCN.ClCC1CO1 (stereo unspecified),0.558
18,O=P1(NCCCl)OCCCN1CCCl (stereo unspecified),-2.15
19,CN(C)C1C(=O)C(C(N)=O)=C(O)C2(O)C(=O)C3=C(O)c4c(O)cccc4C(C)(O)C3CC12 (stereo unspecified),2.83

# From the supplement of paper PMC8253809
